From PubChem BioAssay (Tox21)
Records with an inconclusive call do not appear. Active and inactive are the calls of the source. Unless noted, the call rests on the fitted dose curve; in most records, active means well fitted curve in the direction sought with a large enough effect in the repeat runs; inconclusive means weak or mixed curves; inactive means no such curve, though single readings can be large; an effect the other way counts as inactive or inconclusive.

Tests used:
[1] = qHTS assay to identify aromatase inhibitors - cell viability counter screen (AID 743084);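 further: cells stimulated with testosterone during compound exposure; nearly all actives have a fitted effect of over 55% in size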
[2] = target: Aryl hydrocarbon receptor (Homo sapiens) (UniProt P35869); assay: qHTS assay to identify small molecule that activate the aryl hydrocarbon receptor (AhR) signaling pathway (AID 743085);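 further: HG2L7.5c1 human HepG2 liver cells with stably integrated DRE-driven firefly reporter; series mostly up to about 70 µM; nearly all actives have a fitted effect of over 15% in size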
Aryl hydrocarbon receptor (Homo sapiens), sequence (P35869 whole entry, looked up): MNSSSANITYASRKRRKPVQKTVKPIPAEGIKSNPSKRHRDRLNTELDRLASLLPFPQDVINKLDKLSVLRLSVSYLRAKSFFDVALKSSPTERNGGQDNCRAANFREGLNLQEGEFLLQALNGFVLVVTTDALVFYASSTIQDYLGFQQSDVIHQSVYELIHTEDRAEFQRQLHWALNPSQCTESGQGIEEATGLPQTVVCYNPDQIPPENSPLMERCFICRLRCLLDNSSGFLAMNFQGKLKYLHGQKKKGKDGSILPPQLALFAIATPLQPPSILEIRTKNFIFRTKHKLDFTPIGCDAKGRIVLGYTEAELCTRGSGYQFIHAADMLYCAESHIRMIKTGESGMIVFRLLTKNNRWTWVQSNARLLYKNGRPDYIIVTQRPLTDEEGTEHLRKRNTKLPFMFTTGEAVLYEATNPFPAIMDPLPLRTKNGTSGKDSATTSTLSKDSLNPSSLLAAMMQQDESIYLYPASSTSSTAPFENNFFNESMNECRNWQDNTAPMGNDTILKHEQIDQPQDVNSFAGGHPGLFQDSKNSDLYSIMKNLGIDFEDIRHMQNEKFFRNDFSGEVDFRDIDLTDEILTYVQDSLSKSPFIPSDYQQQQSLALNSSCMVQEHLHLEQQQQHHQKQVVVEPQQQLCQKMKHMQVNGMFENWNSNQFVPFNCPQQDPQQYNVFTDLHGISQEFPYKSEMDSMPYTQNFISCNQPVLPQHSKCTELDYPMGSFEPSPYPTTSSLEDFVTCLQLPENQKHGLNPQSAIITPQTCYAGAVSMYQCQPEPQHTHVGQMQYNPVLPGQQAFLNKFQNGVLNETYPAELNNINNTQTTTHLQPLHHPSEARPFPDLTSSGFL
Summary of the method: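 Cell line HG2L7.5c1 (human hepatoma, 20× DRE-luc). Plated, 5 h 37C, compound/DMSO added, 24 h 37C. CellTiter-Fluor 30 min 37C → fluorescence; then ONE-Glo 30 min RT → luminescence.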

[3] = qHTS assay to identify small molecule that activate the aryl hydrocarbon receptor (AhR) signaling pathway - cell viability counter screen (AID 743086);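 further: HepG2 liver cells carrying the AhR DRE luciferase reporter; series mostly up to about 70 µM; nearly all actives have a fitted effect of over 45% in size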
Summary of the method: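 HepG2-AhR-luc (HG2L7.5c1) cells, 4000/well, treated 24 h at 37 C with compound; viability measured as CellTiter-Fluor fluorescence after 30 min in the same wells as the luciferase read.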

[4] = target: Peroxisome proliferator-activated receptor gamma (Homo sapiens) (UniProt P37231); assay: qHTS assay to identify small molecule agonists of the peroxisome proliferator-activated receptor gamma (PPARg) signaling pathway (AID 743094; active means well fitted activation curve with a large enough effect in the signal ratio in the repeat runs, not every such curve was filed as active; the % refers to the signal ratio; further: potency means the concentration at half of the fitted maximal effect)
Peroxisome proliferator-activated receptor gamma (Homo sapiens), sequence (P37231 whole entry, looked up): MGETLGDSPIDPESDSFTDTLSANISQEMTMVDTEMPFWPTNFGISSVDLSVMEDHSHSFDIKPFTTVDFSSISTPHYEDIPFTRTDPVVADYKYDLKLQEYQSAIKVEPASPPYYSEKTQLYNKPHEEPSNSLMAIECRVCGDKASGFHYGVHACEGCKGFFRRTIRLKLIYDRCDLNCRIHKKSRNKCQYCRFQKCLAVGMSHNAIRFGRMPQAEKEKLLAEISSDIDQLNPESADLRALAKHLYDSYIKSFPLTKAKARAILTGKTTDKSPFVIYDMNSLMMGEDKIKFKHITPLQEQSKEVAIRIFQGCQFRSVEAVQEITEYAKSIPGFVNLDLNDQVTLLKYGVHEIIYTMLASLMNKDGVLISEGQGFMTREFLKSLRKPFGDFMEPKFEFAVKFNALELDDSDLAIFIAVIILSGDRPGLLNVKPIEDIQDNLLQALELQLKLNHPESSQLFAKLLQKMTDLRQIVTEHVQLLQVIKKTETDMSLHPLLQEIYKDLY
Summary of the method: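 Cells from the PPARg UAS-bla HEK293H line are plated and incubated 5 h at 37C. Compounds in DMSO are pinned in and left 17 h at 37C. LiveBLAzer B/G substrate is then added for 1 h at room temperature before fluorescence is measured.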

[5] = qHTS assay for small molecule agonists of the antioxidant response element (ARE) signaling pathway (AID 743202; active means well fitted activation curve with a large enough effect in the signal ratio in the repeat runs, not every such curve was filed as active; the % refers to the signal ratio)
Summary of the method: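 HepG2 ARE-bla cells; 16 h treatment at 37 C; FRET-based beta-lactamase fluorescence read after 2 h substrate incubation at room temperature.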

[6] = qHTS assay for small molecule agonists of the antioxidant response element (ARE) signaling pathway - cell viability counter screen (AID 743203; calls by dose curve; further: nearly all actives have a fitted effect of over 55% in size)
Summary of the method: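 Cytotoxicity was tested in parallel with the ARE reporter screen. ARE-bla HepG2 cells were exposed to compounds for 16 hrs, and viability was taken from CellTiter-Glo luminescence.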

[7] = qHTS assay for small molecule activators of the heat shock response signaling pathway - cell viability counter screen (AID 743209); further: nearly all actives have a fitted effect of over 50% in size
Summary of the method: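 Cytotoxicity counter screen run in parallel with the HSE beta-lactamase reporter, using the same wells. HeLa HSE-bla cells received compound for 5 h at 37 C; ATP-based CellTiter-Glo luminescence was measured after 30 min at room temperature.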

[8] = qHTS assay to identify small molecule agonists of the peroxisome proliferator-activated receptor delta (PPARd) signaling pathway - cell viability counter screen (AID 743211); further: nearly all actives have a fitted effect of over 55% in size
Summary of the method: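 HEK293H PPARd-bla, 3000 cells/well; 5 h preincubation 37C/5% CO2; cpd in DMSO, 17 h 37C; B/G FRET substrate 2 h RT; CellTiter-Glo 30 min RT, luminescence.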

[9] = target: Peroxisome proliferator-activated receptor delta (Homo sapiens) (UniProt Q03181); assay: qHTS assay to identify small molecule agonists of the peroxisome proliferator-activated receptor delta (PPARd) signaling pathway (AID 743212; calls by dose curve)
Peroxisome proliferator-activated receptor delta (Homo sapiens), sequence (Q03181 whole entry, looked up): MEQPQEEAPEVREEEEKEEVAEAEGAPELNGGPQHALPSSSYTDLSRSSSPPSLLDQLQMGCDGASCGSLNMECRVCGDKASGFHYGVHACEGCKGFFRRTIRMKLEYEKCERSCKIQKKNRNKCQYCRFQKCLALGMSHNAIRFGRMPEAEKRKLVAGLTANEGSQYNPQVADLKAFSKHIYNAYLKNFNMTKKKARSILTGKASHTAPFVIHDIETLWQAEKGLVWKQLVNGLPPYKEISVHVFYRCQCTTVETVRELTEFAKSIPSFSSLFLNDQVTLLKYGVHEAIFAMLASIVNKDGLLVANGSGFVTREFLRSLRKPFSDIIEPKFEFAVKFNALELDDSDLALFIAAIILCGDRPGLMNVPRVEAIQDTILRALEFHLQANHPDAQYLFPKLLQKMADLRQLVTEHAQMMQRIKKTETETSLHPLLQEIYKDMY
Summary of the method: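 Tox21 library screened in GeneBLAzer PPARd UAS-bla HEK293H cells. After compound treatment at 37 C, a FRET-based beta-lactamase substrate was applied for 2 h and fluorescence recorded.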

[10] = qHTS assay to identify small molecule antagonists of the peroxisome proliferator-activated receptor delta (PPARd) signaling pathway - cell viability counter screen (AID 743213); further: nearly all actives have a fitted effect of over 50% in size
Summary of the method: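 Same-well viability: cells pre-incubated 5 h, dosed with compound plus 300 nM L165041, kept 17 h at 37 C, FRET substrate 2 h RT, then CellTiter-Glo 30 min RT and luminescence.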

[11] = target: Bile acid receptor (Homo sapiens) (UniProt Q96RI1); assay: qHTS assay to identify small molecule antagonists of the farnesoid-X-receptor (FXR) signaling pathway (AID 743217; active means well fitted inhibition curve with a large enough effect in the signal ratio in the repeat runs, not every such curve was filed as active; the % refers to the signal ratio)
Bile acid receptor (Homo sapiens), sequence (Q96RI1 whole entry, looked up): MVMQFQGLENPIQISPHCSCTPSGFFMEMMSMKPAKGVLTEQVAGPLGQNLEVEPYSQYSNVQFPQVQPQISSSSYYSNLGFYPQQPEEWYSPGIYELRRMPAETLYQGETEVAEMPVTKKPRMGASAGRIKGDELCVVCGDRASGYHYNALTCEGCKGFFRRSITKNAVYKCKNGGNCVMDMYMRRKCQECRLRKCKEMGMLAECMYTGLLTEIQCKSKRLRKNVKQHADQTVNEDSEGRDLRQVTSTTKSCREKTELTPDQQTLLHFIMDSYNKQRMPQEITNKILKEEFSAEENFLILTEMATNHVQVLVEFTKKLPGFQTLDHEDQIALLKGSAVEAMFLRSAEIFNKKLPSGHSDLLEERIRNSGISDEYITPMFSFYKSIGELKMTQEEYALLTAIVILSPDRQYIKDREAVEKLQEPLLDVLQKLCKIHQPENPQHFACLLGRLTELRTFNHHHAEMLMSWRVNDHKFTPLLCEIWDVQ
Summary of the method: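 Cells carrying a UAS-driven beta-lactamase reporter (GeneBLAzer FXR-UAS-bla HEK 293T) were plated and rested 5 h at 37 °C. Compounds in DMSO were added alongside chenodeoxycholic acid agonist at 50 uM final and left 16 h at 37 °C before FRET substrate readout.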

[12] = qHTS assay to identify small molecule agonists of the farnesoid-X-receptor (FXR) signaling pathway - cell viability counter screen (AID 743218); further: nearly all actives have a fitted effect of over 45% in size
Summary of the method: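 Cells were seeded, left 5 h at 37 C and 5% CO2, then dosed with compound in DMSO for 16 h. After the beta-lactamase FRET read, CellTiter-Glo was added and luminescence measured 30 min later.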

[13] = target: Bile acid receptor (Homo sapiens) (UniProt Q96RI1); assay: qHTS assay to identify small molecule agonists of the farnesoid-X-receptor (FXR) signaling pathway (AID 743220; active means well fitted activation curve with a large enough effect in the signal ratio in the repeat runs, not every such curve was filed as active; the % refers to the signal ratio)
Summary of the method: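 FXR-UAS-bla HEK 293T cells carrying a UAS-driven beta-lactamase reporter were plated for 5 h at 37C/5% CO2, then exposed to DMSO-dissolved Tox21 10K compounds for 16 h at 37C. A LiveBLAzer B/G FRET substrate was loaded for 2 h at room temperature before fluorescence reading.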

[14] = qHTS assay to identify small molecule antagonists of the farnesoid-X-receptor (FXR) signaling pathway - cell viability counter screen (AID 743221; active means well fitted cell-killing curve with a large enough effect in the repeat runs, not every such curve was filed as active; further: nearly all actives have a fitted effect of over 50% in size)
Summary of the method: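 Luminescence from CellTiter-Glo measures cytotoxicity in GeneBLAzer FXR-UAS-bla HEK 293T cells. Cells were exposed to compounds with 50 uM chenodeoxycholic acid (final) for 16 h at 37 C, in wells also used for the reporter readout.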

[15] = target: Vitamin D3 receptor (Homo sapiens) (UniProt P11473); assay: qHTS assay to identify small molecule agonists of the vitamin D receptor (VDR) signaling pathway (AID 743222; calls by dose curve)
Vitamin D3 receptor (Homo sapiens), sequence (P11473 whole entry, looked up): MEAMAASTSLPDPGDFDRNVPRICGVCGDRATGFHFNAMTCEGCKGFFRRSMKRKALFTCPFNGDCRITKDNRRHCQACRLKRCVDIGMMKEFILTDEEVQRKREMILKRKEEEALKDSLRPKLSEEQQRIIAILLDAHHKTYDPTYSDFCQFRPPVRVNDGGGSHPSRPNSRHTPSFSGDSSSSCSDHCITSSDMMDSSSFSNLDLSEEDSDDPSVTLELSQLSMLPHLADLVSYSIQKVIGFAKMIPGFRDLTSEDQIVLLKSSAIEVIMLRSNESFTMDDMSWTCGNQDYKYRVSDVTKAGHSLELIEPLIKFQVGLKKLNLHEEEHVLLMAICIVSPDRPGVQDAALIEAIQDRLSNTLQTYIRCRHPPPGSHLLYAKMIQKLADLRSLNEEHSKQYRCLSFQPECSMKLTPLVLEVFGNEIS
Summary of the method: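 Cells carrying a VDR-driven beta-lactamase reporter are seeded at 2,000 per well and rested 4 h. Compounds in DMSO are added for 16 h at 37C, and FRET substrate fluorescence is measured after 2 h at room temperature.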

[16] = target: Vitamin D3 receptor (Homo sapiens) (UniProt P11473); assay: qHTS assay to identify small molecule antagonists of the vitamin D receptor (VDR) signaling pathway (AID 743223; active means well fitted inhibition curve with a large enough effect in the signal ratio in the repeat runs, not every such curve was filed as active; the % refers to the signal ratio)
Summary of the method: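 Antagonist mode uses 1alpha,25-dihydroxyvitamin D3 at 3 nM final as stimulus. VDR-bla cells receive compounds in DMSO, incubate 16 h at 37C, then a beta-lactamase FRET substrate for 2 h at room temperature before fluorescence measurement.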

[17] = qHTS assay to identify small molecule antagonists of the peroxisome proliferator-activated receptor gamma (PPARg) signaling pathway - cell viability counter screen (AID 743194); further: nearly all actives have a fitted effect of over 55% in size
Summary of the method: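 Cytotoxicity counter screen in PPARg-bla HEK293H cells, same wells as reporter assay. Compounds plus 50 nM rosiglitazone (final) for 17 h at 37 C, then viability read by CellTiter-Glo luminescence.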

[18] = qHTS assay for small molecule activators of the heat shock response signaling pathway (AID 743210; active means well fitted activation curve with a large enough effect in the signal ratio in the repeat runs, with a control signal flat, not every such curve was filed as active; the % refers to the signal ratio;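 further: HeLa cells with beta-lactamase reporter driven by heat shock elements; series mostly up to about 63 µM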)
Summary of the method: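 Following overnight attachment, HSE-bla HeLa cells received test compounds for 5 h at 37 C; beta-lactamase activity was then detected via FRET substrate fluorescence.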

[19] = target: Peroxisome proliferator-activated receptor delta (Homo sapiens) (UniProt Q03181); assay: qHTS assay to identify small molecule antagonists of the peroxisome proliferator-activated receptor delta (PPARd) signaling pathway (AID 743215; active means well fitted inhibition curve with a large enough effect in the signal ratio in the repeat runs, not every such curve was filed as active; the % refers to the signal ratio;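 further: cells stimulated with agonist L165041 at 300 nM final during compound exposure; series mostly up to about 62 µM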)
Summary of the method: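 Cells: HEK293H with a UAS-driven beta-lactamase reporter responsive to PPARd. Compounds were co-added with L165041 (300 nM, final) and incubated 17 h at 37 C before a 2 h room-temperature FRET substrate step and fluorescence reading.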

[20] = target: Peroxisome proliferator-activated receptor gamma (Homo sapiens) (UniProt P37231); assay: qHTS assay to identify small molecule antagonists of the peroxisome proliferator-activated receptor gamma (PPARg) signaling pathway (AID 743191; calls by dose curve; further: nearly all actives have a fitted effect of over 30% in size; further: potency means the concentration at half of the fitted maximal effect; on ratio activity, negative = inhibition: series mostly up to about 63 µM)
Summary of the method: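 GeneBLAzer PPARg UAS-bla HEK293H cells, 5 h post-plating, exposed to compounds 17 h at 37C. LiveBLAzer B/G FRET substrate added for 1 h at room temperature; beta-lactamase reporter read by fluorescence intensity.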
On the % scale 0 is the no-effect control and ±100 the full control effect.

FB(F)F
inactive: Potency [1] | Potency [2] | Potency [3] | Potency [4] | Potency [5] | outcome [6] | outcome [7] | outcome [8] | outcome [9] | outcome [10] | outcome [11] | outcome [12] | outcome [13] | outcome [14] | outcome [15] | outcome [16]

Cc1ccc(C(=O)c2ccccc2)cc1
inactive: Potency [1] | Potency [2] | Potency [3] | Potency [4] | outcome [17] | Potency [5] | outcome [6] | outcome [7] | outcome [18] | outcome [8] | outcome [9] | outcome [10] | outcome [19] | outcome [11] | outcome [12] | outcome [13] | outcome [14] | outcome [15] | outcome [16]

CCCCCCCCCCOc1cc2c(=O)c(C(=O)OCC)c[nH]c2cc1OCC
inactive: Potency [1] | Potency [2] | Potency [3] | Potency [4] | activation [5] -0.445% [at 8.36 µM] | activity change, negative = cytotoxicity [7] 1.04% [at 5.95 µM] | activation [18] -0.938% [at 5.95 µM] | activity change, negative = cytotoxicity [8] 8.81% [at 5.95 µM] | ratio activity, negative = inhibition [19] 0.26% [at 6.26 µM] | viability change, negative = cytotoxic [12] 4.21% [at 5.95 µM] | activity change, negative = cytotoxicity [14] 5.04% [at 5.95 µM]

O=C(c1ccccc1O)c1ccccc1O
inactive: Potency [1] | Potency [2] | Potency [3] | Potency [4] | outcome [6] | outcome [7] | outcome [18] | outcome [8] | outcome [9] | outcome [10] | outcome [11] | outcome [12] | outcome [13] | outcome [14] | outcome [15] | outcome [16]
active: Potency [20] 43.2 µM

CCCCOCCOC(=O)CCCCCCCCC(=O)OCCOCCCC
inactive: Potency [1] | Potency [2] | Potency [3] | Potency [4] | Potency [20] | Potency [5] | outcome [6] | outcome [18] | outcome [8] | outcome [9] | outcome [10] | outcome [19] | outcome [12] | outcome [14]

CO[C@@]1(NC(=O)C(C(=O)O)c2ccc(O)cc2)C(=O)N2C(C(=O)O)=C(CSc3nnnn3C)CO[C@@H]21 (some centres undefined)
inactive: Potency [1] | Potency [2] | Potency [3] | Potency [4] | Potency [5] | outcome [6] | outcome [7] | outcome [18] | outcome [8] | outcome [9] | outcome [19] | outcome [14] | outcome [15] | outcome [16]

CCCCc1nc(Cl)c(CO)n1Cc1ccc(-c2ccccc2-c2nn[nH]n2)cc1
active: Potency [4] 23.9 µM
inactive: Potency [1] | Potency [2] | Potency [3] | Potency [20] | outcome [17] | outcome [6] | outcome [18] | outcome [8] | outcome [9] | outcome [10] | outcome [19] | outcome [12] | outcome [13]

OCCCCCO
inactive: Potency [1] | Potency [2] | Potency [3] | Potency [4] | Potency [20] | Potency [5] | outcome [6] | outcome [7] | outcome [18] | outcome [9] | outcome [19] | outcome [12] | outcome [14]

C[C@@H]1CCC[C@H](C)N1
inactive: Potency [1] | Potency [2] | Potency [3] | Potency [4] | Potency [20] | Potency [5] | outcome [6] | outcome [7] | outcome [18] | outcome [8] | outcome [10] | outcome [12] | outcome [14] | outcome [15] | outcome [16]

O=[N+]([O-])c1ccc(/C=N\O)o1
inactive: Potency [1] | Potency [2] | Potency [3] | Potency [4] | Potency [20] | outcome [17] | outcome [6] | outcome [7] | outcome [8] | outcome [12] | outcome [14] | outcome [15] | outcome [16]

COc1ccccc1OCC1CNC(=O)O1 (centres undefined)
inactive: Potency [1] | Potency [2] | Potency [3] | Potency [4] | outcome [17] | Potency [5] | outcome [6] | outcome [7] | outcome [18] | outcome [8] | outcome [9] | outcome [10] | outcome [19] | outcome [12] | outcome [14] | outcome [15] | outcome [16]

O=C1CCCCCCCCCCCCCCO1
inactive: Potency [1] | Potency [2] | Potency [3] | Potency [4] | outcome [17] | outcome [6] | outcome [7] | outcome [18] | outcome [8] | outcome [9] | outcome [10] | outcome [19] | outcome [12] | outcome [14] | outcome [15]

Nc1ccn([C@@H]2O[C@H](CO)[C@@H](O)C2O)c(=O)n1 (some centres undefined)
inactive: Potency [1] | Potency [2] | Potency [3] | Potency [4] | outcome [17] | outcome [7] | outcome [18] | outcome [8] | outcome [9] | outcome [10] | outcome [19] | outcome [12] | outcome [13] | outcome [15]

CO[C@@]1(NC(=O)CSC[C@@H](N)C(=O)O)C(=O)N2C(C(=O)O)=C(CSc3nnnn3C)CS[C@@H]21
inactive: Potency [1] | Potency [2] | Potency [3] | Potency [4] | Potency [20] | outcome [17] | outcome [6] | outcome [7] | outcome [18] | outcome [8] | outcome [10] | outcome [11] | outcome [12] | outcome [13] | outcome [14] | outcome [16]

c1coc(CNc2ncnc3nc[nH]c23)c1
inactive: Potency [1] | Potency [2] | Potency [3] | Potency [4] | outcome [17] | outcome [6] | outcome [18] | outcome [8] | outcome [9] | outcome [10] | outcome [19] | outcome [12] | outcome [15] | outcome [16]

CC1OC1C1CCC2(C)OC2C1 (centres undefined)
inactive: Potency [1] | Potency [2] | Potency [3] | Potency [4] | Potency [20] | Potency [5] | outcome [6] | outcome [7] | outcome [18] | outcome [8] | outcome [12] | outcome [14] | outcome [15] | outcome [16]

O=C(O)CCSCCC(=O)O
inactive: Potency [1] | Potency [2] | Potency [3] | Potency [4] | Potency [20] | Potency [5] | outcome [6] | outcome [7] | outcome [18] | outcome [8] | outcome [9] | outcome [10] | outcome [19] | outcome [12] | outcome [14]

CC(=O)c1cnccn1
inactive: Potency [1] | Potency [2] | Potency [3] | Potency [4] | outcome [17] | Potency [5] | outcome [7] | outcome [18] | outcome [8] | outcome [9] | outcome [10] | outcome [19] | outcome [11] | outcome [12] | outcome [13] | outcome [14] | outcome [15] | outcome [16]
